Results on 19 molecules are retold here after ChEMBL document CHEMBL3988442, “University of Dundee, Small-Polar-MMV Screening Library” (2021).

Assay [1] concerns the target T1, Aspartate--tRNA(Asp/Asn) ligase (Mycobacterium tuberculosis (strain ATCC 25618 / H37Rv)) (UniProt P9WFW3). Also: in the data most compounds retested in dose-response had high values.
T1 sequence (whole entry): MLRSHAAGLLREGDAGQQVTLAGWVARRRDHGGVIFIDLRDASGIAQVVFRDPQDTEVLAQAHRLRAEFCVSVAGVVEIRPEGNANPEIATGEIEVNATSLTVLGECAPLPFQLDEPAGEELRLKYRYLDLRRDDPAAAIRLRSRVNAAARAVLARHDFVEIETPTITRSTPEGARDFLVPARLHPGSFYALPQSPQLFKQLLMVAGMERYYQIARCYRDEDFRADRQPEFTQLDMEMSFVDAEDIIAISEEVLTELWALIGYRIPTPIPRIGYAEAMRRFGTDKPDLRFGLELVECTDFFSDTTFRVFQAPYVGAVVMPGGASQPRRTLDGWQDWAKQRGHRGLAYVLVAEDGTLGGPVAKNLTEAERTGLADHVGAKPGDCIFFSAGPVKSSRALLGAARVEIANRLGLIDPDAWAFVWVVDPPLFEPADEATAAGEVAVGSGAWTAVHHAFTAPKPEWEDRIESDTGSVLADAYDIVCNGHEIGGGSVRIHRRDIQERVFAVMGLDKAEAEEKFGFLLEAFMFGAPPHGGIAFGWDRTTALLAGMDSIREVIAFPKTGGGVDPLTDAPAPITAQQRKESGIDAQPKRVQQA
As to the kind of experiment: Assay for Asp RNA synthetase-1 from Mycobacterium tuberculosis. The assay is classed as functional. More on the design: scale not given: direction of the effect not stated beside the values. As to conditions: 30 µM.

Assay [2] concerns the target Shiga toxin 2 (Escherichia coli O157:H7) (UniProt P09385+P09386). As to the kind of experiment: E. coli 0.157:H7 Shiga Toxin SOP - stx2 screening assay. The following applies: 30 µM. Also on record: scale not given: direction of the effect not stated beside the values. It is filed as functional.

Structures are written as SMILES.

On to `COc1ccc(NC(C)C(=O)N2CCN(c3ncccn3)CC2)cn1` (stereo not drawn), for which the figures for the Percent Effect in assay [1] and in assay [2] were -4.63% and 5.46%, respectively.
With `Cn1nc2c(cc1=O)CN(Cc1nnc(C3CC3)o1)CC2`, the figures for the Percent Effect in assay [1] and in assay [2] were 47.1% and -53.6%, respectively.
As for `CN(C)C(=O)CNC(=O)c1ccc(Cl)cc1F`, the results for the Percent Effect in assay [1] and in assay [2] were -6.71% and -8.79%, respectively.
Take `O=C(NCCOc1ccc2c(c1)OCO2)C1CC(=O)N(CC2CC2)C1` (stereo not drawn): the Percent Effect in assay [1] turned out to be 4.55%; in assay [2], 24.2%.
`CC(C)c1nn(C)c(N2CCOCC2)c1CNCC(=O)N(C)C`: the values for the Percent Effect in assay [1] and in assay [2] were -4.92% and -14.4%, respectively.
Turning to `Cn1ccc(C(=O)N2CCCC(Cc3cccc4ncccc34)C2)n1` (stereo not drawn), the Percent Effect in assay [1] is -2.07%; in assay [2], -7.58%.
On to `Cc1noc(CCCC(=O)NC(C)c2ccccn2)n1` (stereo not drawn), for which the Percent Effect in assay [1] was -1.28%; in assay [2], 16%.
The corresponding values for `O=C(Cn1cccnc1=O)NC(Cc1ccsc1)c1ccccn1` (stereo not drawn) are -3.14% and -4.55%.
The corresponding values for `N#Cc1ccccc1OCCN1CCC(N2CCNC2=O)CC1` are -0.816% and -50.9%.
The corresponding values for `COc1ccc(Br)c(C(=O)NCC2CCN(S(=O)(=O)C3CC3)CC2)c1` are -8.22% and -0.843%.
Turning to `CC(C)OCCCNC(=O)CN1CCC(N2CCN(C)C2=O)CC1`, the results for the Percent Effect in assay [1] and in assay [2] were -3% and -14.1%, respectively.
On to `COCC1c2c(cnn2C)CCN1Cc1ccoc1` (stereo not drawn), for which the Percent Effect in assay [1] was 2.94%; in assay [2], -3.41%.
`CCOCC1CN(C(=O)CS(C)(=O)=O)Cc2cnn(C)c21` (stereo not drawn): the figures for the Percent Effect in assay [1] and in assay [2] were 1.19% and -6.98%, respectively.
Consider `Cc1ncsc1C(=O)N1CCCC(c2noc(C(C)C)n2)C1` (stereo not drawn), for which the Percent Effect in assay [1] is -6.6%; in assay [2], -6.13%.
With `Cc1ccc(-c2nc(CN3CCn4c(nnc4C4CC4)C3)co2)cc1`, the Percent Effect in assay [1] is -1.28%; in assay [2], 10.1%.
For `CC(C)CCOCCNC(=O)Nc1cc(C(F)(F)F)c[nH]c1=O`, the Percent Effect turned out to be 1.4% in assay [1] and 5.72% in assay [2].
Turning to `CC(C)c1nc(CC(=O)Nc2nc(CN3CCCCCC3)cs2)cs1`, the results for the Percent Effect in assay [1] and in assay [2] were -0.836% and -37.6%, respectively.
With `c1ccc(CCNC2CCc3ncnn3C2)nc1` (stereo not drawn), the Percent Effect is 5.83% in assay [1] and -16.7% in assay [2].
The corresponding values for `NCC1Cn2nnc(-c3cccc(F)c3)c2CO1` (stereo not drawn) are 1.16% and -69.1%.
